Bioassay records (PubChem)
In the library only some 19% were active in any assay of this set; here they are far more common.
Shiga toxin inh: Shiga toxin inhibition. Vero cells, Shiga toxin protein synthesis inhibition reporter. inhibition, % at 38.7 µM. hit rate 9.2% among 290,000. AID 2315; in the data active = inhibition mostly above about 28%, no sharp cut-off; inactive = mostly below about 43%; note: 0% is about no effect
Pf growth 96h: P. falciparum growth inhibition at 96 hours | Potency, µM (series often up to 28.7 µM), for the others: at the top dose activity change, negative = inhibition, most hits filed as inhibitors | P. falciparum luciferase reporter growth, 96 h | hit rate 6.9% among 320,000; note: potency is the fitted concentration of half-maximal effect; % is set by controls: 0 for no effect and ±100 for the full control effect
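P. falciparum expressing integrated firefly luciferase grown in erythrocytes (2% hematocrit, 0.05% parasitemia final) with compounds for 96 hours at 37 C, 5% CO2. Growth inhibition read as loss of luminescence after adding luciferase detection reagent.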
Pf growth 48h: inhibits P. falciparum growth in the first generation, 48 h | Potency, µM (top dose mostly 28.7 µM), without a hit: at the top dose activity change, negative = inhibition, hits mostly inhibitors | hit rate 5.9% among 310,000 | P. falciparum luciferase growth in erythrocytes, 48 h; note: potency is the fitted concentration of half-maximal effect; % is set by controls: 0 for no effect and ±100 for the full control effect
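Erythrocytes infected with P. falciparum carrying an integrated firefly luciferase reporter (2% hematocrit, 0.1% parasitemia final) were exposed to compounds in RPMI 1640 with 0.5% Albumax at 37 C, 5% CO2. Growth inhibition was scored as reduced luminescence.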
CHX counter: affects cycloheximide protein synthesis inhibition readout, counter-screen | cell reporter, cycloheximide protein synthesis inhibition counterscreen | max response, % | hit rate 12% among 300,000 | AID 2314; in the data active = max response mostly above about 13%, no sharp cut-off; inactive = mostly below about 14%; note: read at 38.3 µM for the half of the compounds with a filed dose; 0% is about no effect
LASV entry inh: Lassa virus entry inhibition; hit rate 1.2% among 300,000; Lassa virus pseudotype entry inhibition, cell reporter; Potency, µM (doses to about 37.9 µM), without a hit: top-dose activity change, negative = inhibition, most hits filed as inhibitors; calls by dose curve; tested in HEK293 cells; note: potency is the fitted concentration of half-maximal effect; % is set by controls: 0 for no effect and ±100 for the full control effect; nearly all actives have a fitted effect of over 50% in size
MARV entry inh: blocks Marburg virus binding to or entry into cells | AID 540276 | hit rate 1.8% among 300,000 | Marburg virus pseudotyped entry inhibition, cell reporter | Potency, µM (top dose mostly 37.8 µM), for the others: at the top dose activity change, negative = inhibition, actives largely listed as inhibitors; calls by dose curve; tested in HEK293 cells; note: potency is the fitted concentration of half-maximal effect; % is set by controls: 0 for no effect and ±100 for the full control effect
Starred values were filed as active, the others as inactive; [ ] = another dose, or the depositor's remark. Unless noted, calls come from the whole dose curve; as a rule, active = well fitted inhibition curve with a large enough effect; inconclusive = small, poorly fitted or top-dose-only effect, or another doubt; inactive = no such curve, though single readings can be large or run the other way.

For CCCCCCCOC(=O)C[N+](C)(C)CCOC1CC2CCC1(C)C2(C)C (stereo not drawn) the results were Shiga toxin inh -0.4, Pf growth 96h 13.1µM*, Pf growth 48h 1.85µM*, CHX counter -2.4, LASV entry inh inconclusive and MARV entry inh 11.2µM*.
For Cc1c(OC(C)C(=O)NCCCn2ccnc2)ccc2c3c(c(=O)oc12)CCC3 (stereo not drawn) the results were Shiga toxin inh -5.1, Pf growth 96h 11.7µM*, Pf growth 48h 11.7µM*, CHX counter -1.9, LASV entry inh 1.5%[46.1 µM] and MARV entry inh inconclusive.
C/C(CC(=O)Nc1cccc(C(F)(F)F)c1)=N\NC(=O)C1CCCCC1 was read as Shiga toxin inh 54.8, Pf growth 96h 8.6%, Pf growth 48h 27.3%, CHX counter 26.7*, LASV entry inh -0.7% and MARV entry inh -10.0%[46.1 µM].
Screening COc1ccc(NC(=S)Nc2cccc(Cl)c2)cc1OC returned Shiga toxin inh -6.7, Pf growth 96h inconclusive, Pf growth 48h 3.8%, CHX counter -1.9, LASV entry inh -14.5% and MARV entry inh -4.1%[46.1 µM].
COc1ccccc1CNC(=O)c1cc2c(s1)CS(=O)(=O)C2 was read as Shiga toxin inh -14.2, Pf growth 96h inactive, Pf growth 48h -2.9%, CHX counter 1.9, LASV entry inh -12.2% and MARV entry inh 1.9%.
Oc1ccc(N=Cc2ccc(OCc3ccccc3)cc2)cc1 was read as Shiga toxin inh 80.1*, Pf growth 96h inconclusive, Pf growth 48h inconclusive and CHX counter 43.6*.
CCCCN1C(=O)C(=O)NC[C@@H]1C(C)O (stereo partly drawn) was read as Shiga toxin inh -8.3, Pf growth 96h 9.8%, Pf growth 48h 13.3% and CHX counter -2.3.
COc1ccc2c(c1)CCCN2C(N)=O was read as Shiga toxin inh 8.0, Pf growth 96h inconclusive, Pf growth 48h 1.3%, CHX counter 7.8, LASV entry inh 6.0% and MARV entry inh 23.7%.
CCC(=O)Nc1ccc(NC(=O)CSc2nnnn2-c2ccc3c(c2)OCCO3)cc1 was read as Shiga toxin inh 2.0, Pf growth 96h 28.0%, Pf growth 48h 10.9%, CHX counter -2.4, LASV entry inh 3.2% and MARV entry inh -0.1%[46.1 µM].
For COc1cccc(CN(C)C(=O)c2ccc3c(=O)n4c(nc3c2)CCC4)c1OC the results were Shiga toxin inh 69.1, Pf growth 96h -3.7%, Pf growth 48h -4.5%, CHX counter 36.5*, LASV entry inh inconclusive and MARV entry inh 29.3%.
CC(=O)COC(=O)CCc1nc2ccccc2[nH]c1=O was read as Shiga toxin inh 19.6, Pf growth 96h 19.9%, Pf growth 48h 41.6%, CHX counter 3.8, LASV entry inh -17.0% and MARV entry inh 17.6%.
`COc1ccc(/C=N/Nc2cc(C)nc(N)n2)cc1` gave Shiga toxin inh 66.9*, Pf growth 96h -2.2%, Pf growth 48h 9.28µM*, CHX counter 31.6*, LASV entry inh 1.3% and MARV entry inh 2.4%.
For Nc1cc(N)c(OCC(F)(F)F)cc1OCC(F)(F)F the results were Shiga toxin inh 7.4, Pf growth 96h 0.0%, Pf growth 48h -21.6%, CHX counter 1.9, LASV entry inh 0.1% and MARV entry inh -4.2%.
For CCOc1ccc(NC(=O)CCS(=O)(=O)c2ccc(Br)s2)cc1 the results were LASV entry inh inconclusive and MARV entry inh 6.6%[46.1 µM].
For CN1/C(=C\C(=O)c2ccco2)C(C)(C)c2ccccc21 the results were Shiga toxin inh 13.1, Pf growth 96h 267.1%, Pf growth 48h 1.65µM*, CHX counter -2.1, LASV entry inh inconclusive and MARV entry inh -35.5%.
For CN1CCc2c(n(CC(O)CN3CCN(CCO)CC3)c3ccccc23)C1=O (stereo not drawn) the results were Shiga toxin inh 22.5, Pf growth 96h -14.3%, Pf growth 48h 7.3% and CHX counter -4.5.
Screening CCN(CC)c1ccc2cc(C(=O)NCc3ccc(F)cc3)c(=N)oc2c1 returned Shiga toxin inh -2.3, Pf growth 96h 1.65µM*, Pf growth 48h inconclusive and CHX counter 10.2.
Screening COc1ccc(C2C(C(C)=O)=C(C)N=c3s/c(=C\c4ccc5c(c4)OCO5)c(=O)n32)c(OC)c1 (stereo not drawn) returned LASV entry inh -2.9% and MARV entry inh inconclusive.
Screening C=CCn1c(O)c(N=O)c2ccccc21 returned Shiga toxin inh -9.0, Pf growth 96h inconclusive, Pf growth 48h -3.4%, CHX counter -2.4, LASV entry inh -4.7%[46.1 µM] and MARV entry inh -10.5%[46.1 µM].
